Out of some 31,000 sequences screened, about 1,400 (4.5%) were called active. The sample as a whole holds a higher share of actives than the screen did. A number with no mark means an inactive call.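 The calls were made as follows: active = median seed-adjusted z-score above 1 or below -1; inactive = the rest.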

In PubChem BioAssay AID1347426 (Functional Genomics Laboratory (NCATS/FGL), 2020) one finds median seed-adjusted z-score data, which are given here for 30 sequences.

This assay is described as follows: Novel Modifiers of Survival Motor Neuron (SMN) Protein: Gene Identification via Genome-wide siRNA Screen.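 Also: luminescence tracks full-length SMN protein made from the SMN2 reporter.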 As to conditions: HEK293T SMN2-luciferase reporter, siRNA knockdown, 72 h; actives lie on both sides. The essentials: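 HEK293T cells stably carrying an SMN2 promoter/splicing cassette–luciferase reporter were reverse-transfected with 1 pmol siRNA per well (druggable-genome library, 3 siRNAs per gene) and grown 72 h at 37 °C. Luminescence, normalized to negative-control siRNA and log10-transformed, was scored as MAD.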
Background: In a reporter assay the amount or activity of a reporter protein is the signal.
As to GGAGAAAACCUUCGAGCAGTT against NKX6-2, the median seed-adjusted z-score is 0.101.

As to GGAUGGAAGAUAGCUUGAATT against CPEB4, the median seed-adjusted z-score was -0.53.

As to GCCUGCAAGUGAAGCGGAATT against PRMT1, the median seed-adjusted z-score is -0.596.

Regarding GAAGUUCAUACUAAGCGUATT against TPR, the median seed-adjusted z-score was -1.03 (active).

In the case of GGAAGAAUUCAAUACGGCATT against FOXJ2, the median seed-adjusted z-score was -0.627.

With GCACCGAGCUUUACAGUGUTT against LARP1, the median seed-adjusted z-score was 0.251.

Regarding CAGUGAAUCUUGGUUGUAATT against TBP, the median seed-adjusted z-score is -1.25 (active).

For GGUGUGAACUGCGAAGUGATT against NOTCH3, the median seed-adjusted z-score is 0.395.

With GGAUCACUCUAACAUCGGATT against PDE1C, the median seed-adjusted z-score was 0.157.

On to GCUCAGAUAAAGUACAGAATT against GGCX, for which the median seed-adjusted z-score was -0.362.

In the case of CACCUGCGAGUGUUCCAAUTT against CSTB, the median seed-adjusted z-score was 1.08 (active).

Consider GCAAAACACCAGAACGAGATT against TESSP2, for which the median seed-adjusted z-score is 0.419.

CAUCGGCUAUGACAACAUUTT against PSTPIP2: the median seed-adjusted z-score was 0.0136.

GGGUUUGCACUGAAACGAATT against CIR: the median seed-adjusted z-score is -0.197.

For GCAAGAUGCAUGCUCAUGATT against ZNF142, the median seed-adjusted z-score is 0.111.

Consider CCGGAGAUGGAUGAAUCUATT against ICAM5, for which the median seed-adjusted z-score is -1 (active).

In the case of GAAACCCGGUGAAAAGAAATT against VARS2, the median seed-adjusted z-score is 0.288.

As to GCACGAGGCUGGUACAGUUTT against MFNG, the median seed-adjusted z-score is 0.377.

CGGGAGUUUUUGGAACUGATT against MMS19L: the median seed-adjusted z-score is 0.898.

Take GGUUGACAGUGUGCCUAAATT against NRIP1: the median seed-adjusted z-score was 0.789.

On to CCGUGAACCCAGAACAGUATT against PIP4K2A, for which the median seed-adjusted z-score was 0.469.

Take CGGUGAAGGUGCUAAAGGATT against RAD23A: the median seed-adjusted z-score was -1.13 (active).

In the case of GCAUUGACUUGGGUGAAGATT against GPR101, the median seed-adjusted z-score is -0.265.

With CCUUCAAUGUGGGCUACCATT against DEGS2, the median seed-adjusted z-score was -0.305.

On to UGCGCAACCUUAAGAACAATT against PRAF2, for which the median seed-adjusted z-score was -0.326.

Turning to GGAUGAUAUGGGACCAUAATT against PTPRZ1, the median seed-adjusted z-score is 1.73 (active).

In the case of UCAUGUGCCUGGAAAUUAATT against AIRE, the median seed-adjusted z-score was 0.308.

Turning to GUUAUUCCCUGUUCUCGAATT against ALDH5A1, the median seed-adjusted z-score was 0.339.

As for GAGCAUUAUGUUACACCAATT against TTC6, the median seed-adjusted z-score is 0.234.

Take GGCCCAAGCUUCAACAGCATT against DNASE2: the median seed-adjusted z-score was -1.23 (active).
